{
  "source": "ChEMBL document CHEMBL3988442",
  "about": "“University of Dundee, Small-Polar-MMV Screening Library” (2021)",
  "note": "Hit rate of the full screen: of about 67,000 compounds, about 300 (0.45%) showed an effect of 50% or more. This excerpt belongs to a sample that is enriched for strong results.",
  "data": [
    {"molecular_target": "Polyketide synthase Pks13 (Mycobacterium tuberculosis (strain ATCC 25618 / H37Rv)) (UniProt I6X8D2)", "sequence (I6X8D2 whole entry)": "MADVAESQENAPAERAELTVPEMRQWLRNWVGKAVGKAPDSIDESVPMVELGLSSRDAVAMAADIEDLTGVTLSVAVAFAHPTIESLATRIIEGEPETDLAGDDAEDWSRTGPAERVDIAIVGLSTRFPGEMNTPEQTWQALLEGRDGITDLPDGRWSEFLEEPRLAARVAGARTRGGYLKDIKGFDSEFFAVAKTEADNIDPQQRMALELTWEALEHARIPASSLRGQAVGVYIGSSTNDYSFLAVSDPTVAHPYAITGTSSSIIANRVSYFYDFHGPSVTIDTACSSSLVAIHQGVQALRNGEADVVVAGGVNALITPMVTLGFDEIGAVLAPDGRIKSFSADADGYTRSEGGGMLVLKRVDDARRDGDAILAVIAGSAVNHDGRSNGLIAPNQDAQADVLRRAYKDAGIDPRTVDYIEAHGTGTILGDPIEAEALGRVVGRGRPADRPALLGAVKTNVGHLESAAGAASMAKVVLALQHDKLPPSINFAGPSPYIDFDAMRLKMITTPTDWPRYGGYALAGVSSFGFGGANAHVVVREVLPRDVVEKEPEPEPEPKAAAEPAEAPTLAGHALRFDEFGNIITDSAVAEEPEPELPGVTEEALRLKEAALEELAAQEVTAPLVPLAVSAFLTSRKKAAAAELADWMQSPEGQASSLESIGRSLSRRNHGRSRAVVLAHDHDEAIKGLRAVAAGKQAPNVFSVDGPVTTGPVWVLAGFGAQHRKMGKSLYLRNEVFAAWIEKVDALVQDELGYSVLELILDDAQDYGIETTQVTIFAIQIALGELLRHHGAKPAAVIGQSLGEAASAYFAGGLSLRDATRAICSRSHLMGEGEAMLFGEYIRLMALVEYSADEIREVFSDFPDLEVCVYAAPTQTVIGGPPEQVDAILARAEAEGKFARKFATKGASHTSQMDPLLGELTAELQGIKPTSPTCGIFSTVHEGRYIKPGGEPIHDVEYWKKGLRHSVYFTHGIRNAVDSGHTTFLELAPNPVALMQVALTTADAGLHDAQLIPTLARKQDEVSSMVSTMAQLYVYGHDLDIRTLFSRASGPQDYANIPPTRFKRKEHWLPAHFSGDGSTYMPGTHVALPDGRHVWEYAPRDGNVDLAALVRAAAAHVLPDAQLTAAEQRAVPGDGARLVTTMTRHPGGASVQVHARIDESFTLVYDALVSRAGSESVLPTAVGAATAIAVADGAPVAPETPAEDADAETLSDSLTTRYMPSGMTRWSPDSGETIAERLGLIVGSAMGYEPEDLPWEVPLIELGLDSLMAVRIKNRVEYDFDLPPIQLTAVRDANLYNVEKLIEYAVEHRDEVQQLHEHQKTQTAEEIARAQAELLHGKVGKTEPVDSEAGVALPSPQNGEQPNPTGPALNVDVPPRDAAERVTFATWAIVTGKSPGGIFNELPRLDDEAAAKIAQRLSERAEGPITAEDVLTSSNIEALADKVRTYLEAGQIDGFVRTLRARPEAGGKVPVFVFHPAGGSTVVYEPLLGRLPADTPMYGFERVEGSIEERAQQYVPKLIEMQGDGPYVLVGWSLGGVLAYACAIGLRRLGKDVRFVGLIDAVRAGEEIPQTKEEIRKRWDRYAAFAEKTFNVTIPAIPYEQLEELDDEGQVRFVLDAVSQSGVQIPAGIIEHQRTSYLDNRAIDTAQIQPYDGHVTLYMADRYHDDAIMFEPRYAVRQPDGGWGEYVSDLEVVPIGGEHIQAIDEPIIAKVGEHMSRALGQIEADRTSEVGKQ", "assay": "Mycobacterium tuberculosis Polyketide synthase 13 Thioesterase (PKS13)", "assay_type": "functional", "parameters": "scale not given: in the data most compounds retested in dose-response had high values", "settings": "30 µM", "units": {"Percent Effect": "%"}, "values": [
      {"smiles": "Cc1ccc(CS(=O)(=O)N2CC[C@H]3[C@H]2CCN3C)cc1", "Percent Effect": 37.1},
      {"smiles": "c1ccc(CN2CCN3C[C@H](Oc4cccnc4)C[C@H]3C2)nc1", "Percent Effect": -35.4},
      {"smiles": "Cc1ccc(-c2ncc(C(=O)NCCNC(=O)C(C)C)s2)c(C)c1", "Percent Effect": 1.54},
      {"smiles": "CNC(=O)CN([C@H]1C[C@H]2CCOC[C@H]2C1)S(=O)(=O)c1ccccc1", "Percent Effect": -2.79},
      {"smiles": "COCCCN1C(=O)CC[C@H]2CN(Cc3ccc4occc4c3)CC[C@H]21", "Percent Effect": -8.86},
      {"smiles": "CC(C)CN1CCS(=O)(=O)[C@@H]2CCN(S(=O)(=O)N(C)C)CC[C@@H]21", "Percent Effect": -30.1},
      {"smiles": "Cc1cccc(C(C)CNS(=O)(=O)CCCC#N)c1", "note": "(configuration not stated)", "Percent Effect": 50.7},
      {"smiles": "CC(C)CN1C[C@H]2CCN(C(=O)NC3CCCC3)CC[C@H]2S1(=O)=O", "Percent Effect": 6.92},
      {"smiles": "O=C(NCc1ccccn1)[C@H]1COC[C@H]2CN(C3CCCC3)C[C@H]21", "Percent Effect": -25.1},
      {"smiles": "CN(C)c1nccc(N2CCO[C@H]3CN(Cc4ccco4)C[C@H]32)n1", "Percent Effect": -3.24},
      {"smiles": "CN1CCC(NC(=O)c2cc(Br)cc(Cl)c2O)C1=O", "note": "(configuration not stated)", "Percent Effect": 11.6},
      {"smiles": "O=C([C@@H]1C[C@@H]2CCN(Cc3ccccn3)C[C@H]2O1)N1CCCO1", "Percent Effect": -7.04},
      {"smiles": "O=C(NCC1CC1)[C@H]1C[C@@H]2CCN(Cc3nccs3)C[C@@H]2O1", "Percent Effect": -42.1},
      {"smiles": "CC(=O)N1CCC(NC(=O)c2cc(S(N)(=O)=O)ccc2C)CC1", "Percent Effect": -0.331},
      {"smiles": "Cc1ccc(-c2cc(C(=O)NCCCc3csc(N)n3)[nH]n2)o1", "Percent Effect": -10.8},
      {"smiles": "CCc1nnc(Nc2cccc(C3CCN(C(=O)CNC)CC3)n2)s1", "Percent Effect": -24.5},
      {"smiles": "Cc1cc(C2CCCCN2C(=O)c2ccsc2)nc2nccn12", "note": "(configuration not stated)", "Percent Effect": 84.3},
      {"smiles": "COCCN1C(=O)C[C@@H]2[C@H]1CCN2C(=O)c1ccc[nH]1", "Percent Effect": -9.69},
      {"smiles": "N#Cc1c(C2CC2)cc(-c2ccc(O)cc2)nc1N", "Percent Effect": 44.4},
      {"smiles": "CNC(=O)CN1CCO[C@H]2CN(CC3CCOC3)C[C@H]21", "note": "(some centres not stated)", "Percent Effect": -18.9},
      {"smiles": "Cc1cccc(CN2CCN(C(=O)N(C)C)[C@@H]3CS(=O)(=O)C[C@@H]32)n1", "Percent Effect": -6.96},
      {"smiles": "CNCc1cn(C[C@H]2C[C@@H]3CCN2C[C@@H]3C(=O)NC2CCCCC2)nn1", "Percent Effect": -24.7},
      {"smiles": "OCC1(CCOc2ccccc2)CCN(c2ccc(Cl)cn2)CC1", "Percent Effect": 43.4},
      {"smiles": "Cc1c[nH]c(C(=O)N2C[C@H]3CC[C@@H]2CN(Cc2cscn2)C3)n1", "Percent Effect": -15.7},
      {"smiles": "c1cncc(OC[C@]23COC[C@H]2CN(Cc2nccs2)C3)c1", "Percent Effect": -6.85},
      {"smiles": "Cc1ccn2c(=O)cc(CSCC(=O)Nc3nnc(C(C)C)s3)nc2c1", "Percent Effect": -42},
      {"smiles": "Cc1nc(-c2ccc(Cl)s2)sc1C(=O)N(C)CC(N)=O", "Percent Effect": 88.9},
      {"smiles": "COc1ccnc(N2C[C@@H]3CC[C@H](C2)N(CC2CC2)C3)n1", "Percent Effect": -40.5},
      {"smiles": "COc1ccc(-c2ccnc3nc(N4CCCC4)[nH]c(=O)c23)cc1OC", "Percent Effect": -15.2},
      {"smiles": "O=C1CC(NCc2cnc(N3CCCC3)nc2)CN1c1ccccc1", "note": "(configuration not stated)", "Percent Effect": 65.7},
      {"smiles": "O=C([C@@H]1COC[C@H]2CN(C3CCOCC3)C[C@H]21)N1CCCO1", "Percent Effect": 35.9},
      {"smiles": "O=C([C@@H]1COC[C@H]2CN(CC3CCCC3)C[C@H]21)N1CCOCC1", "Percent Effect": -31.7},
      {"smiles": "COc1cccc(-c2ccnc3nc(N4CCCCC4)[nH]c(=O)c23)c1", "Percent Effect": -83.6},
      {"smiles": "Cn1cnc(-c2nc(C(=O)NCCN3CCCC3)c3ccccn23)c1", "Percent Effect": 18.6},
      {"smiles": "CC(C)(CO)CCCNC(=O)NC1(C)Cc2ccccc2C1", "Percent Effect": 0.272},
      {"smiles": "CCC1(CC)Cc2ccccc2-c2nc(NCCCO)[nH]c(=O)c21", "Percent Effect": 88.8},
      {"smiles": "Fc1ccc(CN2CCO[C@H]3[C@H](OCC4CC4)CC[C@@H]32)cc1", "Percent Effect": -2.1},
      {"smiles": "CCOC(=O)[C@@H]1[C@@H](c2ccccc2)CN2CCN(C(=O)N(C)C)C[C@H]12", "Percent Effect": -2.04},
      {"smiles": "COc1cccc(C(=O)N2CCc3c(nc(N)[nH]c3=O)C2)c1OC", "Percent Effect": -13.9},
      {"smiles": "COc1ccc(CCNC(=O)C(C)Nc2cccc(C)c2C)cc1", "note": "(configuration not stated)", "Percent Effect": 10.4},
      {"smiles": "CCCNC(=O)c1cc2c(nc1O)CCC(C)C2", "note": "(configuration not stated)", "Percent Effect": -24.6},
      {"smiles": "O=C1CO[C@H]2CN(C3CCOCC3)C[C@H]2N1Cc1ccc(F)cc1", "Percent Effect": 18.6},
      {"smiles": "O=C(OCC1CCN(c2ccccc2)C1)c1cscn1", "note": "(configuration not stated)", "Percent Effect": 62.9},
      {"smiles": "COc1cccc(CN2CCC3(CC2)CCN(c2ncc(C)cn2)C3)c1", "Percent Effect": -24.2},
      {"smiles": "Fc1cnc(N2CC[C@@H](N3CCOCC3)[C@@H]2Cc2ccncc2)nc1", "Percent Effect": -11.8},
      {"smiles": "Cn1cc(CN2CCO[C@@H]3CN(C4CCCC4)C[C@@H]3C2)cn1", "Percent Effect": -3.52},
      {"smiles": "O=C(CC1CC1)N[C@@H]1CN(Cc2nccs2)C[C@@H]2CCCO[C@@H]21", "Percent Effect": -33.5},
      {"smiles": "O=C(c1ccc(COc2ccccc2Cl)o1)N1N=CCC1(O)C(F)(F)F", "note": "(configuration not stated)", "Percent Effect": 37.5},
      {"smiles": "c1cc(CN2C[C@H](OCC3CCOCC3)[C@H]3COC[C@H]32)cs1", "Percent Effect": 1.55},
      {"smiles": "O=C1[C@H]2CC[C@H](CN(c3ncnc4ccsc34)C2)N1CC1CC1", "Percent Effect": 90.8},
      {"smiles": "COCCN1C[C@@H]2CN(Cc3ccoc3)CCC[C@]2(C(=O)O)C1", "Percent Effect": -27.8},
      {"smiles": "CC[C@H](C)[C@H](N)C(=O)Nc1nc(-c2cnc(N3CCOCC3)nc2)cs1", "Percent Effect": 36.7},
      {"smiles": "O=C(O)C1c2nc[nH]c2CCN1Cc1cc(-c2ccccc2)no1", "note": "(configuration not stated)", "Percent Effect": -11.2},
      {"smiles": "Cc1nccc(N2CC[C@@H]3[C@@H](CCC(=O)N3CCc3ccccc3)C2)n1", "Percent Effect": -11},
      {"smiles": "C[C@@H]1C[C@@H]2CCN(Cc3nccs3)C[C@H]2O1", "Percent Effect": -25.2},
      {"smiles": "O=C(O)c1csc(S(=O)(=O)Nc2cccc(OCC(F)(F)F)c2)c1", "Percent Effect": 50},
      {"smiles": "N[C@@H]1c2ccccc2C2(CCN(C(=O)c3ccccc3O)CC2)[C@H]1O", "Percent Effect": 1.94},
      {"smiles": "O=C1CCCN1Cc1ncn2c1CN(C(=O)NC1CCCCC1)CCC2", "Percent Effect": 29},
      {"smiles": "Clc1cccc(-c2noc(CCN3CCN(c4ccncc4)CC3)n2)c1", "Percent Effect": -57.2},
      {"smiles": "CSc1ccccc1CN1C[C@H]2C(=O)N(CC3CC3)C[C@@]2(C(=O)O)C1", "Percent Effect": -23},
      {"smiles": "O=C(O)CSc1nccc(-c2ccc3c(c2)OCO3)n1", "Percent Effect": 51.8},
      {"smiles": "COc1cccc(-c2cccc(CN3C[C@@H]4CC[C@H](C3)N(C)C4=O)c2)c1", "Percent Effect": 6.34},
      {"smiles": "CC(C)=CCN1C[C@H]2CC[C@@H]1CN(C(=O)c1c[nH]c(=O)c(Cl)c1)C2", "Percent Effect": -3.37},
      {"smiles": "Cc1nc(CNC(=O)N2CCN(c3ccc(Cl)cn3)CC2)sc1C", "Percent Effect": 50.8},
      {"smiles": "O=C(Cc1cccc(F)c1)N1CCc2ncnc(NC3CC3)c2CC1", "Percent Effect": 121},
      {"smiles": "O=C(O)[C@]12CCCN(Cc3ccccc3)C[C@H]1CN(c1ncccn1)C2", "Percent Effect": -25.9},
      {"smiles": "O=C(c1cccnc1)N1CCc2ncnc(N3CCOCC3)c2CC1", "Percent Effect": -1.96}
    ]}
  ]
}
